# GCN5L2 inh: GCN5L2 (KAT2A) acetyltransferase inhibition; actives 0.21% (n = 390,000); Potency, µM (titrated, usually from 58.9 µM), actives largely listed as inhibitors; AID 504327; GCN5L2 HAT assay, ThioGlo1 CoA-SH fluorescence; Q92830
# Target sequence (Q92830 whole entry, looked up): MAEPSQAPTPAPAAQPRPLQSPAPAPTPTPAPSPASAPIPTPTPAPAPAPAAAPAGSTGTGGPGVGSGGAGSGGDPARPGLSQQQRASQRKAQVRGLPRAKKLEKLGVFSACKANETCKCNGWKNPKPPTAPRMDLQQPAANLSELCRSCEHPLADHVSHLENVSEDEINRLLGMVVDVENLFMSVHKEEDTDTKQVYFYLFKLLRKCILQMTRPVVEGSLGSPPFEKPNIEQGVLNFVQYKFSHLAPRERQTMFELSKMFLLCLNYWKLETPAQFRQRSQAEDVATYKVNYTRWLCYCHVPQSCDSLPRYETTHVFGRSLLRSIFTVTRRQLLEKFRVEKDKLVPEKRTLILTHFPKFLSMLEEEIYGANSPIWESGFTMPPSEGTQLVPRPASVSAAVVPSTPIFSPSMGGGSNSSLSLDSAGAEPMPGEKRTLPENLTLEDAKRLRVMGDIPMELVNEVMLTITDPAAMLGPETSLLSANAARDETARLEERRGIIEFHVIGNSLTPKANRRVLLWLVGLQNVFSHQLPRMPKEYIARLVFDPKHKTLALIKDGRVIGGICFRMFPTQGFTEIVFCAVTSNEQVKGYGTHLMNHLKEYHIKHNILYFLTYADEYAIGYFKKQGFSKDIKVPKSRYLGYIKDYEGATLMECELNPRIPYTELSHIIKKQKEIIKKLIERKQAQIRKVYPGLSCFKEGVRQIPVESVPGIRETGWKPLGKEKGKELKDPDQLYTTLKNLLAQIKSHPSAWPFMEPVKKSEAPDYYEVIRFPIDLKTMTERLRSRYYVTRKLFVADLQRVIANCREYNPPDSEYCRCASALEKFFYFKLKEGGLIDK
#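 GCN5L2 (20 nM) in 50mM HEPES pH 7.5, 0.1mM EDTA, 0.01% Tween-20 preincubated 15 min with compounds at room temperature. Reaction started with H3(1-25) 75uM, acetyl-CoA 70uM, ThioGlo1 50uM; CoA-thiol fluorescence (Ex340/Em540) read at 0 and 20 min.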
# VDR inhibitor: vitamin D3 receptor (human) inhibition; Potency, µM, most hits filed as inhibitors; P11473; actives 0.93% (n = 400,000); VDR-SRC2-3 peptide fluorescence polarization, 2 h
#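 Fluorescence polarization assay of small-molecule disruption of VDR binding to coregulator peptide SRC2-3. Compounds and controls pin-transferred, then read after 2 h incubation at ambient room temperature.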
# DT40 TDP1 CPT: DT40-hTDP1 cell growth loss with CPT. AID 686979. chicken DT40 Tdp1-/-;hTDP1 cells + 20 nM CPT, ATP luminescence, 48 h. Potency, µM (highest dose often 46.2 µM), hits mostly inhibitors. actives 12% (n = 420,000); also: nearly all actives have a fitted effect of over 55% in size
#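 Cell growth measured by CellTiter-Glo luminescence after a minimum 48 h, 37 C compound exposure with 20 nM CPT in Tdp1-knockout DT40 cells stably expressing hTDP1, seeded 400/well; qHTS titration format.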
# PLK1 PBD inh: blocks phosphopeptide binding to human PLK1 polo-box domain | P53350 | Plk1 PBD binding of FITC phosphopeptide, fluorescence polarization | Potency, µM, actives largely listed as inhibitors | actives 2.8% (n = 360,000); also: series mostly up to about 57 µM; nearly all actives have a fitted effect of over 65% in size
# TDP1 inh: TDP1 (human) enzyme inhibition. actives 0.28% (n = 350,000). Q9NUW8. recombinant TDP1, AlphaScreen DNA substrate cleavage. Potency, µM (top dose mostly 130 µM), hits mostly inhibitors; also: nearly all actives have a fitted effect of over 40% in size
#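 Here, a 5' biotin and 3' phosphotyrosine-FITC DNA oligonucleotide reports Tdp1 activity: intact substrate bridges AlphaScreen beads, while cleavage leaves a 3' phosphate and drops signal. All incubations at room temperature.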
# TDP1 cell noCPT: qHTS for Inhibitors of human tyrosyl-DNA phosphodiesterase 1 (TDP1): qHTS in cells in absence of CPT; DT40 Tdp1-/- hTDP1 cells, no CPT, ATP luminescence, 48 h; Potency, µM (top dose mostly 46.2 µM), hits mostly inhibitors; actives 15% (n = 420,000); AID 686978, 2013; also: nearly all actives have a fitted effect of over 55% in size
#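 Growth kinetics read by CellTiter-Glo luminescence after ≥48 hr at 37 °C. Cells: DT40 Tdp1-/- stably carrying human TDP1, 400 per well, compound exposure in the absence of CPT (DMSO vehicle).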
# Hits are given with their value; . = inactive; ? = inconclusive; / = no result shown; ! = not active in a repeat. Sampled rows, rich in hits. Any-hit rate of the full collection: about 18%. Calls follow the shape of the dose curve; as a rule, active = well fitted curve in the direction sought with a large enough effect; inconclusive = small, poorly fitted or top-dose-only effect, or another doubt; inactive = no such curve, though single readings can be large; an effect the other way counts as inactive or inconclusive.
SMILES,GCN5L2 inh,VDR inhibitor,DT40 TDP1 CPT,PLK1 PBD inh,TDP1 inh,TDP1 cell noCPT
CCCCNC(C(=O)Nc1ccc(Cl)c([N+](=O)[O-])c1)c1ccccc1 (stereo unspecified),.,.,?,.,.,21µM
Nn1c(SCc2ccccc2)nc2ccccc21,.,.,.,.,/,.
O=C(Nc1c(C(=O)O)[nH]c2ccc(F)cc12)c1cccc(C(F)(F)F)c1,.,.,.,.,/,.
Nc1nc(C(=O)N2CCOCC2)nn1S(=O)(=O)c1ccc(Cl)cc1,.,?,?,27µM,.,?
Cc1ccc(NC(=O)Nc2nnc(N(CC(C)C)CC(C)C)s2)cc1Cl,.,.,9.2µM,/,.,16µM
CCCCc1c(-c2ccccc2OC)ncn1Cc1ccc(-c2ccccc2)cc1,/,/,15µM,.,/,21µM
COC(=O)[C@@]1(Cc2ccccc2)[C@H]2c3cc(C(=O)N4CCCC4)n(CCN4CNCC4=O)c3C[C@H]2CN1C(=O)c1ccccc1,/,/,/,/,.,/
CC1(C)CC2CC(C)(CN2C(=O)COC(=O)c2cncc(Br)c2)C1 (stereo unspecified),.,.,.,.,.,.
CC(C)(C)OC(=O)C[C@H]1C/C=C\C[C@H](CC(=O)N(CCO)Cc2ccccc2)C(=O)N[C@H](C(C)(C)C)COC1=O,.,.,29.1µM,.,.,20.6µM
CCCNC(=O)c1cc(C2CCCCN2C(=O)CCCc2ccccc2)on1 (stereo unspecified),/,/,.,.,/,.
CC(O)CNc1nc2ccccc2n1-c1ncnc2sc3c(c12)CCC3 (stereo unspecified),.,.,16µM,.,.,29µM
CCCN(c1ccccc1F)S(=O)(=O)c1ccc2c(c1)C(C)(C)C(=O)N2C,.,.,?,/,.,?
O=C(OCC#CCSc1nnc(-c2ccccc2)o1)c1ccc(F)cc1,/,/,/,/,.,/
COc1ccccc1/C=C/CN1CCCC(CCC(=O)NCc2ccccc2F)C1 (stereo unspecified),.,.,18µM,.,.,21µM
Clc1ccccc1/C=N/c1cc(-c2ccccc2)nn1-c1ccccc1,.,?,?,17µM,.,?
CCCCN(CCCC)S(=O)(=O)c1ccc2oc(C(=O)NCc3ccccc3)c(C)c2c1,.,.,10µM,/,.,15µM
COc1ccc(CCNC(=O)c2cnc3ccc(C)cn3c2=O)cc1,.,.,?,/,.,.
CC(=O)C(C)Oc1ccc(Cc2ncc(C(F)(F)F)cc2Cl)cc1 (stereo unspecified),.,.,.,.,.,.
COC(=O)N1CCC2(CC1)CN(c1ccncc1)C2,.,.,.,/,/,?
CCN(CC)S(=O)(=O)c1ccc(NC(=O)NCc2noc3ccc(C)cc23)cc1,.,.,20.6µM,/,.,23.1µM
CCN1CCC(NC(=O)Nc2ccccc2C(=O)OC)CC1,.,.,.,.,.,.
O=C(OCc1cn([C@H]2C[C@H](c3ccccc3)N(CC3CCCCC3)C[C@@H]2O)nn1)c1ccccc1,/,/,?,.,/,?
CCC(=O)N1CCc2cc(S(=O)(=O)CCC(=O)N3CCN(c4ccc(Cl)cc4)CC3)ccc21,.,.,8.2µM,.,.,4.1µM
COCCNC(=O)C1CCCN(C(=O)c2ccc3ccccc3n2)CC1 (stereo unspecified),/,/,.,.,/,.
Cc1cc(C)c(C#N)c(SCC(=O)c2cc(C)n(CCc3ccccc3)c2C)n1,.,.,18µM,.,.,18µM
SMILES,GCN5L2 inh,VDR inhibitor,DT40 TDP1 CPT,PLK1 PBD inh,TDP1 inh,TDP1 cell noCPT
Cc1ccnc(NC(=O)C(C)n2cc([N+](=O)[O-])cn2)c1 (stereo unspecified),.,.,.,.,.,.
Cc1cccc(NC(=O)/C=C/c2ccc(Cl)cc2)n1,.,.,?,.,.,18.4µM
CCC1(c2ccccc2)NC(=O)N(CC(=O)NCc2ccc(C)cc2)C1=O (stereo unspecified),.,.,.,.,/,.
COC(=O)c1ccc(C(NC(=O)c2ccco2)[C@]2(C)C[C@H]2C2CCCCC2)cc1 (stereo partly specified),/,/,/,/,.,/
COc1ccc(CCNC(=O)c2ccc3c(c2)NC(=O)CS3)cc1OC,.,.,.,.,.,.
Cc1ccc(NCCCn2cnc3c(OCc4ccccc4)ncnc32)cc1C,/,.,?,.,/,?
Cc1cc(C)cc(NC(=O)CCC(=O)N2CCSc3ccccc32)c1,.,.,?,.,.,18µM
CCS(=O)(=O)Nc1ccc(C(=O)c2ccccc2)cc1,.,.,.,.,.,.
CCOC(=O)C1CCN(C(=O)Cn2nc(C)n3c(cc4c(OC)cccc43)c2=O)CC1,.,.,.,/,.,.
CCOc1ccc(Cn2c(CNS(=O)(=O)c3ccc(C(C)(C)C)cc3)nc3cccnc32)cc1,.,.,?,/,.,?
O=c1[nH]c(=S)[nH]c2c1C(c1ccc(Br)cc1)c1c([nH]c(=S)[nH]c1=O)O2,14µM,89µM,.,6µM,/,.
CC(C)CC(N)c1csc(Nc2ccc(C(F)(F)F)cn2)n1 (stereo unspecified),/,/,11.6µM,.,/,6.51µM
O=C1c2ccccc2-c2onc3ccc(NCCCn4ccnc4)c1c23,.,.,15µM,1.5µM,.,?
CC1CCCCC1NC(=O)CN1CCC(NC(=O)C(C)(C)C)CC1 (stereo unspecified),/,/,.,.,/,.
Cc1cc(/C=C2/SC(=S)N(c3ccc([N+](=O)[O-])cc3)C2=O)c(C)n1-c1cccnc1,.,.,1.64µM,.,.,1.03µM
CC(=O)c1ccc(S(=O)(=O)Nc2ccc(-c3cn4c(C)csc4n3)cc2)cc1,.,25µM,.,/,.,.
Cc1cc(/C=C2\SC(=Nc3ccccc3)NC2=O)c(C)n1-c1ccc(S(N)(=O)=O)cc1,.,.,5.17µM,.,.,2.59µM
N#Cc1nc(-c2ccc(OCc3ccccc3Cl)cc2)oc1NCCCn1ccnc1,.,/,/,/,.,/
CC1C(=O)OC2C1CCC1(C)CCC(=O)C(C)C21 (stereo unspecified),.,.,.,30µM,/,?
O=[N+]([O-])c1cccc(C=Nc2cccc3ccccc23)c1O,35.5µM,.,.,.,.,.
CCN(CC)c1ccc(NC(=O)c2cc(S(=O)(=O)N3CCc4ccccc43)cn2C)c(C)c1,.,.,.,/,.,?
CCCN1CCC(C(=O)NC(c2ccc(Cl)cc2)c2ccsc2)CC1 (stereo unspecified),/,/,?,.,/,2.91µM
COc1ccccc1CN1CCC2(CC1)CCN(C(=O)c1csnn1)CC2,.,.,.,/,/,.
O=C(COc1ccc2c(c1)oc(=O)c1ccccc12)N[C@@H](Cc1c[nH]c2ccccc12)C(=O)O,25µM,.,.,.,/,.

# Screening data as filed in PubChem BioAssay.
